Test results taken from the supplement of paper PMC11732987, “Enantioselective OTUD7B fragment discovery through chemoproteomics screening and high-throughput optimisation” (Communications Chemistry, 2025).

Legend:
Assay in all cases: log2 ratio of Biotin-Ahx-Ub-VS probe labelling (fragment/DMSO); higher = less target engagement (more negative = stronger competition), active = hit call of the paper (q ≤ 0.05, log2 ratio ≤ -1)
Conditions in all cases: compound concentration: 200 uM; treatment time: 3 h
[1] = biological target: USP34 (UniProt Q70CQ2)
Sequence of USP34 (Q70CQ2 whole entry, the tested form may be a part): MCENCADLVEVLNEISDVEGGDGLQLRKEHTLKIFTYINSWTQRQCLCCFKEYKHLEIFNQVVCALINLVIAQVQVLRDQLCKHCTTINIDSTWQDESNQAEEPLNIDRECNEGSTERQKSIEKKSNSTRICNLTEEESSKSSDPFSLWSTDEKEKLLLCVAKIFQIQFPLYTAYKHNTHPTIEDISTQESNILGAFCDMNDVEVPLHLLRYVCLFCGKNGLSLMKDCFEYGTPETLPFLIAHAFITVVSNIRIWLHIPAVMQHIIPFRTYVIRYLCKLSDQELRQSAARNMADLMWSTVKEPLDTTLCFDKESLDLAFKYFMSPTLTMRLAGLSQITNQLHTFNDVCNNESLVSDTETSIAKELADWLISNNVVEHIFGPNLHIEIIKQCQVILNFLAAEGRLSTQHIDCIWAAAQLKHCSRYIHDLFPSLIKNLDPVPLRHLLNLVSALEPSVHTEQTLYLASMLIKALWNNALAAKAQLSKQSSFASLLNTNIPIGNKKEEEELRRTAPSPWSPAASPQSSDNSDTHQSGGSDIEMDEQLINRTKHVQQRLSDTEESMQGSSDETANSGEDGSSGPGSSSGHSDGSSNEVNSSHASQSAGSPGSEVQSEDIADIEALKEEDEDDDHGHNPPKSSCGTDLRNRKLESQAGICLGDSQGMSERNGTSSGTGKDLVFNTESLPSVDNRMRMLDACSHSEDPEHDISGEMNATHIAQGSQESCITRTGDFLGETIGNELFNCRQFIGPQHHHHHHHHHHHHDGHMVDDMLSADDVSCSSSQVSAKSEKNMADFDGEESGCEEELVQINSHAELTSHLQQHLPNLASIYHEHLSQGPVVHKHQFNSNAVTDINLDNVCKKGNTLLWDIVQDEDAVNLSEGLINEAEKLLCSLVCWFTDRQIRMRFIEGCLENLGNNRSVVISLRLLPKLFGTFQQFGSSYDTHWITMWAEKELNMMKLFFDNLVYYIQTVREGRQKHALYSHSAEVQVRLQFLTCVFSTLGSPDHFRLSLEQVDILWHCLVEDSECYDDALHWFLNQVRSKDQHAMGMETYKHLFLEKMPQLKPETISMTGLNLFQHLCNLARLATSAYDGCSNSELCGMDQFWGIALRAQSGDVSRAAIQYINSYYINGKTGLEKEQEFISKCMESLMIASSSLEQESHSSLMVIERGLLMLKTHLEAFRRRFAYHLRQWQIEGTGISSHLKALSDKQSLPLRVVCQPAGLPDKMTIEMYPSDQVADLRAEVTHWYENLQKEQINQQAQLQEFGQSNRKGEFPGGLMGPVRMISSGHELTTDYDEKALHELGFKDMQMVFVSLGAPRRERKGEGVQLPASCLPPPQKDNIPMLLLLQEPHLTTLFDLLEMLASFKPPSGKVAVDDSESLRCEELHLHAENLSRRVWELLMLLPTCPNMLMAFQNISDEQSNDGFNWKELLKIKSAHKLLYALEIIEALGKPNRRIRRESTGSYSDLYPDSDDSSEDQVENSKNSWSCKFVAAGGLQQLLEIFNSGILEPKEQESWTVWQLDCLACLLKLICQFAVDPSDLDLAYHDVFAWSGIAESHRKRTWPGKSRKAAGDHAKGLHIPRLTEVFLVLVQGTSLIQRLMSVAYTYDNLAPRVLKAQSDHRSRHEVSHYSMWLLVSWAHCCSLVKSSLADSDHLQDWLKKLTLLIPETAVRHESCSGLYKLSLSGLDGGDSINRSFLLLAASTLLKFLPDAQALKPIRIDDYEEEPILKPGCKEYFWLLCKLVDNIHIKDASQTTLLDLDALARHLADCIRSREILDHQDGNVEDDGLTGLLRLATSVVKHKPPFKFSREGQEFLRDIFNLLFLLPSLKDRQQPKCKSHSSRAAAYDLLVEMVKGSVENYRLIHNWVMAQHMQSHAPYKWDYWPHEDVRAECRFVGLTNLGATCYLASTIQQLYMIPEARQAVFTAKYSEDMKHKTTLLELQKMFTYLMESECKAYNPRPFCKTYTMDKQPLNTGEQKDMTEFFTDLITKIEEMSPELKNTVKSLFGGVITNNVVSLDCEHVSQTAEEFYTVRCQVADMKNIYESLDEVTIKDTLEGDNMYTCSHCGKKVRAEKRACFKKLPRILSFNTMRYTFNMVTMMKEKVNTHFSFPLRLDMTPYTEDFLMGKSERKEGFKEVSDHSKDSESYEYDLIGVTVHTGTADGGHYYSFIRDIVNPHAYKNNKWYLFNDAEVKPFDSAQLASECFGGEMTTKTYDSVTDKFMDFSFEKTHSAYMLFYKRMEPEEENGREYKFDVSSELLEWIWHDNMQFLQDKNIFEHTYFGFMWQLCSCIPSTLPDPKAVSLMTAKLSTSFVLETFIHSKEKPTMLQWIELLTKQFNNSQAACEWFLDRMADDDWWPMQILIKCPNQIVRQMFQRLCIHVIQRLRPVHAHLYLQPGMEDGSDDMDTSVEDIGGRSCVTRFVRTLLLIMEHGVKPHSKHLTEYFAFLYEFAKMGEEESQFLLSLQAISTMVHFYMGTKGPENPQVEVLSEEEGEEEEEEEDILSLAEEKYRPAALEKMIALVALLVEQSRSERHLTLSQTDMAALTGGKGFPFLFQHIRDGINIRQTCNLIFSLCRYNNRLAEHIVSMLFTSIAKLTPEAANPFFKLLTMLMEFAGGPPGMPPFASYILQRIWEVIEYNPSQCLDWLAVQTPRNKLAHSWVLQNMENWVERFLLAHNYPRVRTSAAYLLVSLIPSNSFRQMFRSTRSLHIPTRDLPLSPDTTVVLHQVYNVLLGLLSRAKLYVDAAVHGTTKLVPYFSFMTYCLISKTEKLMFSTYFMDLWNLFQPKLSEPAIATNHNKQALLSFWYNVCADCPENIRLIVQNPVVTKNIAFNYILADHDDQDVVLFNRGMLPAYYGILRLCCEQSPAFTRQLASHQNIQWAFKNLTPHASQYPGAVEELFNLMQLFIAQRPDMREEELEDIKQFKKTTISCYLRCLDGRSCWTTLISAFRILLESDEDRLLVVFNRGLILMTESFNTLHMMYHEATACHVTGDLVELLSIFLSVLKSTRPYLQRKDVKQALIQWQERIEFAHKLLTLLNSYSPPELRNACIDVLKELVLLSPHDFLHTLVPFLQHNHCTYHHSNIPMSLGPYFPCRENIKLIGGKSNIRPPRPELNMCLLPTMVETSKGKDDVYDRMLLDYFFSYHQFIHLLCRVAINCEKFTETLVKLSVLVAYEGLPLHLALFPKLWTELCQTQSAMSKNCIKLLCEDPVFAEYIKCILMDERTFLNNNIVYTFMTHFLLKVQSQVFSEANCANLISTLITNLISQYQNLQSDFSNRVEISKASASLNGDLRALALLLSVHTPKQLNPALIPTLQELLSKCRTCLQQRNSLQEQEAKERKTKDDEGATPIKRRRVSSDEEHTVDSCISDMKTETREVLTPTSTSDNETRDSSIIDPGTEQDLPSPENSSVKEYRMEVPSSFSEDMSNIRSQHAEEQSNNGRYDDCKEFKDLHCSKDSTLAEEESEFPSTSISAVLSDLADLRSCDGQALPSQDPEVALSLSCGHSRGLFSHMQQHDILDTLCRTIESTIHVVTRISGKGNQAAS
Method in brief: (§1)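 Each value is an average log2 ratio of fragment to vehicle, tested by unpaired t-test. The underlying Spectronaut label-free quantities were global-median-normalised, and only proteins with ≥2 unique peptides were included. Triplicate HEK293T lysate samples (495 µg) were exposed to fragment at 200 µM or vehicle for 3 h, then to Biotin-Ahx-Ub-VS at 0.5 µM final for 1 h, before NeutrAvidin enrichment of labelled DUBs, LysC and trypsin digestion, and diaPASEF LC-MS/MS.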

[2] = biological target: T1, USP36 (UniProt Q9P275)
T1 sequence (whole entry): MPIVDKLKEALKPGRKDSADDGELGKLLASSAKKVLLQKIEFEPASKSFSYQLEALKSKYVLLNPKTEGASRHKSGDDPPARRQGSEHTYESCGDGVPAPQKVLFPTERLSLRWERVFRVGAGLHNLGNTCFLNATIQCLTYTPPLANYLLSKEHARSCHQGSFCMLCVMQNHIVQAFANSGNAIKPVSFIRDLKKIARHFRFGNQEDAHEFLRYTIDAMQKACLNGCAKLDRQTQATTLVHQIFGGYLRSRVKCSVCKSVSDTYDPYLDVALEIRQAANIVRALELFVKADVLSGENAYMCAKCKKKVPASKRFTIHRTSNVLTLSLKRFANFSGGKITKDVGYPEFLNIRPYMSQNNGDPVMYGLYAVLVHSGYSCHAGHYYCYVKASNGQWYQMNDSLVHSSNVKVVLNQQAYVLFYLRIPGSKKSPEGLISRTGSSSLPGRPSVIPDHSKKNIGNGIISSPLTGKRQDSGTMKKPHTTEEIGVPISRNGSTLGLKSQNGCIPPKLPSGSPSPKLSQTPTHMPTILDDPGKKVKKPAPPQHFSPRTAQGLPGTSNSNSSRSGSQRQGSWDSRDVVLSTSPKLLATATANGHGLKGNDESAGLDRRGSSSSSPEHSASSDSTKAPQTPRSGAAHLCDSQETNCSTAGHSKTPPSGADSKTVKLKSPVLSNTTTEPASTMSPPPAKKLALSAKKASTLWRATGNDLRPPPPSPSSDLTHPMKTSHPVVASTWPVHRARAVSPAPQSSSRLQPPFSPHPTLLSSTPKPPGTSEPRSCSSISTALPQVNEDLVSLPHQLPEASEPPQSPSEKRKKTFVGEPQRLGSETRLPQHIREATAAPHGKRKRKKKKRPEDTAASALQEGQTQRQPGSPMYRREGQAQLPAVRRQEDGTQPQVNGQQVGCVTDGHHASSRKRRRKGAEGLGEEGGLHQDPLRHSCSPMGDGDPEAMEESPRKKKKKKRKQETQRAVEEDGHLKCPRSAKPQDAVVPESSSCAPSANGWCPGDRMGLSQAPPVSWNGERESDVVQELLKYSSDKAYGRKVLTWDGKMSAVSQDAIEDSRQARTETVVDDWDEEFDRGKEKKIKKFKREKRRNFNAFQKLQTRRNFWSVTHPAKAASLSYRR
Method in brief: as §1

[3] = biological target: T2, USP38 (UniProt Q8NB14)
T2 sequence (whole entry): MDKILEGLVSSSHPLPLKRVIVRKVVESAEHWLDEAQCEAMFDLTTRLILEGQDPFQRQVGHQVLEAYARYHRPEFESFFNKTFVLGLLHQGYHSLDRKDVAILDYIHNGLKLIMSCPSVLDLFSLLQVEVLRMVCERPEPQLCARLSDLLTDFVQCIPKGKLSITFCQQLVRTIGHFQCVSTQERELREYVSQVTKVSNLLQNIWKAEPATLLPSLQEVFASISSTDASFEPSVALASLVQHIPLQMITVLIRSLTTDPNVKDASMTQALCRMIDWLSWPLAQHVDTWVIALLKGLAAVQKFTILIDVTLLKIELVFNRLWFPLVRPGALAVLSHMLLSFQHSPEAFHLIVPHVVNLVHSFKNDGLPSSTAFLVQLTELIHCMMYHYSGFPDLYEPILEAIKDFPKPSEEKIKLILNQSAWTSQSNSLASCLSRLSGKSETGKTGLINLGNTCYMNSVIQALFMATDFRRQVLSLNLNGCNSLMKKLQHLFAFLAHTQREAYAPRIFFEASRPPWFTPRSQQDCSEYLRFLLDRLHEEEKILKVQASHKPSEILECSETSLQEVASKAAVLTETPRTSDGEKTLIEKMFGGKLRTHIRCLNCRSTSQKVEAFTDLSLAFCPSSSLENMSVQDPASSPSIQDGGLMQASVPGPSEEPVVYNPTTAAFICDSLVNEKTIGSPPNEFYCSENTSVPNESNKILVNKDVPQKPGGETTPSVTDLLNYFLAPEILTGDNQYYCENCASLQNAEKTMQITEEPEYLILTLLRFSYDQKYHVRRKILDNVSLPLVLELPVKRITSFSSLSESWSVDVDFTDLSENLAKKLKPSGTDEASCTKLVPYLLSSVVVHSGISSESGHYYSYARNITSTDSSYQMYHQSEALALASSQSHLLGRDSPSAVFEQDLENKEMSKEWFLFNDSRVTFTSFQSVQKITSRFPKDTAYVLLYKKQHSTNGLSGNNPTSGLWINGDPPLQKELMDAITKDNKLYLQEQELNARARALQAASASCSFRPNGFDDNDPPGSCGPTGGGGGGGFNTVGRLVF
Method in brief: as §1

[4] = biological target: T3, USP39 (UniProt Q53GS9)
T3 sequence (whole entry): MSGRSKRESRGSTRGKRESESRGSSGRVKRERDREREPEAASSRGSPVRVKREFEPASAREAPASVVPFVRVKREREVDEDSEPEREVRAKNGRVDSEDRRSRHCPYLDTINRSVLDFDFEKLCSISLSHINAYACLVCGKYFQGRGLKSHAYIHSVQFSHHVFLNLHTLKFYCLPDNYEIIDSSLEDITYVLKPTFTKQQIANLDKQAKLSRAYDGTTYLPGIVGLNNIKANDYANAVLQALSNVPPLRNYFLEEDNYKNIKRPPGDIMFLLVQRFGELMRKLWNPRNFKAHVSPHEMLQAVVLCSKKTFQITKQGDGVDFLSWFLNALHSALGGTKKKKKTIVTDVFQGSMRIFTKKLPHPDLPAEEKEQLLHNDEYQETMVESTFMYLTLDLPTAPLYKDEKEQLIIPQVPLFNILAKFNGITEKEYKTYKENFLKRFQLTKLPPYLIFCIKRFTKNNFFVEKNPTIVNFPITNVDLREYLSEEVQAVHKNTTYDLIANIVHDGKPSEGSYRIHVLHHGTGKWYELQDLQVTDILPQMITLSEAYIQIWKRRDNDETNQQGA
Method in brief: as §1

[5] = biological target: T4, USP4 (UniProt Q13107)
T4 sequence (whole entry): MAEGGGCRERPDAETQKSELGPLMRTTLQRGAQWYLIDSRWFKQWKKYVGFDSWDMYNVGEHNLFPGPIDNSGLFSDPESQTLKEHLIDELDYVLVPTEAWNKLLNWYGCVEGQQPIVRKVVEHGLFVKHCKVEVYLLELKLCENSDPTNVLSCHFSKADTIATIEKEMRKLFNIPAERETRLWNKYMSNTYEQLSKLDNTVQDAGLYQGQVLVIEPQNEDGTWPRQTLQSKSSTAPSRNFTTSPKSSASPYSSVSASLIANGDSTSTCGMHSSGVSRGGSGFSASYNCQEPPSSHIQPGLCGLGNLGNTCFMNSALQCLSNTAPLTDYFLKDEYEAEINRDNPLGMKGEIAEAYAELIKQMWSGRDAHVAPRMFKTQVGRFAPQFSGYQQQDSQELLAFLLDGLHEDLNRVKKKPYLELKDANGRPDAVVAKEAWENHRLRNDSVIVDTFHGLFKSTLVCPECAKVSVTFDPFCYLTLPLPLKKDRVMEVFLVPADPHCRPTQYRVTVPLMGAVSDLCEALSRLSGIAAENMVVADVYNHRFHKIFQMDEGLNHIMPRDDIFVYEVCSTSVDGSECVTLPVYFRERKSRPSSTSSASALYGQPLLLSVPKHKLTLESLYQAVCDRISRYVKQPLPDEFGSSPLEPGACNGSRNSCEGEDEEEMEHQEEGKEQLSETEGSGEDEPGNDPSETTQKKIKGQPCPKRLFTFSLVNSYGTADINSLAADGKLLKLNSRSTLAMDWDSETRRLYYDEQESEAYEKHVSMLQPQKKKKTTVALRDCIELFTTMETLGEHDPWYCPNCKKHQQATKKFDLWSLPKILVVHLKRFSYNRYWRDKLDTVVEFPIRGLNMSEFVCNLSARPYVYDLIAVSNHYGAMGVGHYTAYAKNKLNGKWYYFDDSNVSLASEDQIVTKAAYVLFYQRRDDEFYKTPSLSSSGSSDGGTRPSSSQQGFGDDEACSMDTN
Method in brief: as §1

Measured: log2 ratio of Biotin-Ahx-Ub-VS probe labelling

Cl.O=C(CCl)NCc1cc2c(nc1O)CCCC2
inactive: [1] -0.103 | [2] -0.408 | [3] -0.0702 | [4] -0.212 | [5] -0.0856
